Data published in PubChem BioAssay (NCI).
The panel holds about 83,000 compounds, 20% with a hit somewhere; the sample as a whole holds those more often.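 Compound tested at a single concentration for 48 hours in 96-well plates; a percent growth value below 10 was scored as active.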 A number with no mark means an inactive call. The source made the active and inactive calls.

Test system: EKVX NSCLC
Assay: NCI-60 one-dose screen, 48 h (100 = growth as untreated, 0 = no growth, -100 = all killed)
Conditions: 10 µM unless noted

Compound | growth
COc1ccc(C=Nc2c(C(=O)Nc3cccc(Cl)c3C)sc3nc(C)c(C(=O)/C=C/c4ccc(OC)cc4)cc23)cc1 | 43.2%
CCOC(=O)CNC1=C(Cl)C(=O)N(Cc2ccc(Cl)cc2)C1=O | 100%
COc1ccc(/C=C(\C(=O)NCc2cccnc2)S(=O)(=O)c2ccccc2)cc1OC | 38.9%
COc1cc2c(c(OC)c1OC)CCC(c1cccc(C(=O)Nc3ccc(Br)cc3)c1)O2 (stereo not given) | 60.5%
Nc1cc(-c2ccc(Cl)cc2)nn1-c1nnc(/C=C/c2ccco2)c(=O)[nH]1 | 41.7%
N#C/C(=C\c1ccc(-c2cccc(Cl)c2)o1)C(=O)Nc1ncc(Cc2ccc(Cl)cc2)s1 | 69.4%
CCOC(=O)c1c(C)nc2c(c1N)C(=O)C(=O)N2Cc1ccc(OC)cc1 | 90.9%
c1csc(-c2cn3nc(-c4c[nH]c5ccccc45)sc3n2)c1 | 36%
FC(F)(F)c1[nH]ncc1-c1nc2ccc3[nH]ncc3c2c2c1CCCC2 | 3.77% (active)
COc1cc(-c2nccc3[nH]c(-c4cccc5[nH]ccc45)nc23)cc(OC)c1OC | 46.3%
COc1ccc2[nH]cc(-c3nonc3-c3c[nH]c4ccc(Br)cc34)c2c1 | 29.9%
CC(=O)c1c(Nc2cccc(F)c2)[nH]c2c(Cl)cc(Cl)c(Cl)c2c1=O | 10.8%
CCOC(=O)NC(=S)n1oc(=O)c2ccccc21 | 101%
O=S(Nc1ccccc1)c1ccc(Cl)cc1 (stereo not given) | 102%
Nc1c(Br)cc2c(c1Br)Cc1cc([N+](=O)[O-])ccc1-2 | 55.3%
CCCN(CCSSCCNc1nc(N(C)O)nc(N(C)O)n1)c1nc(N(C)O)nc(N(C)O)n1 | 54.3%
COC(=O)c1sccc1-c1cc(O)c(C(=O)Nc2ccccc2)s1 | 71.9%
N#Cc1c(-c2ccc(Cl)cc2)nc(NN=Cc2ccc[nH]2)nc1N1CCOCC1 | 66%
Clc1ccc(-c2nc(C(Cl)Cl)nc3cc(-c4ccccc4)nn23)cc1 | -12.8% (active)
C/C(=N\Nc1ccccc1)c1ccc(NC2=CC(=O)c3ccccc3C2=O)cc1 | 74%

Compound | growth
COc1ccc(/C=C(/C(=O)N2CCNCC2)c2cc(OC)c(OC)c(OC)c2)cc1O | 84.1%
CCN(CC)CCCC(Cc1ccccc1)Nc1c2ccc(Cl)cc2nc2ccc(OC)cc12 (stereo not given) | 26.6%
Fc1ccc2[nH]cc(-c3nc(-c4c[nH]c5c(Cl)nccc45)cs3)c2c1 | 63.2%
Fc1ccc(/C=C/[C@@H]2C[C@@H](F)CCO2)cc1 | 97.3%
Cc1ccccc1N1CCN(C(=S)c2ccccc2)CC1 | 96.1%
N#Cc1ccc(/C=C/c2cn(-c3ccccc3)nc2-c2cccc([N+](=O)[O-])c2)cc1 | 66.8%
Cc1[nH]c(C(=O)Nc2ccccc2OC2CCN(CCN3CCOCC3)CC2)c(Cl)c1Cl | 86%
COc1ccc(C(O)c2cc3c(N)c(C(=O)Nc4cccc5ccccc45)sc3nc2C)cc1 (stereo not given) | 41.8%
Cc1ccc(C(=O)c2ccc(CC(=O)N/N=C/c3cccc(O)c3O)n2C)cc1 | 58.8%
CCC(C)(C)c1ccc(Nc2ccc(Nc3ccc(C(C)(C)CC)cc3)cc2)cc1 | 98.6%
O=C(Nc1ccc(Nc2ccncc2)cc1)c1ccc(Nc2ccnc3ccc([N+](=O)[O-])cc23)cc1 | 107%
CCCCNC(=O)c1ccc2c(c1)nc(-c1ccccc1)n2C1CCCCC1 | 88.4%
Cc1ccc(NC(=O)c2cc3ccccc3cc2O)c(C)c1 | 79.6%
CCOC(=O)C(CCN(C)C)c1ccccc1 (stereo not given) | 101%
CC(O)Cc1c[nH]c(=O)[nH]c1=O (stereo not given) | 106%
COCCn1cc(-c2nc(-c3c[nH]c4ncccc34)cs2)c2ccccc21 | 16.4%
CC1SC(c2ccccc2O)N(NC(=O)CCC(=O)c2nc3ncccc3[nH]2)C1=O (stereo not given) | 85.7%
COC12C=C/C(=C(/C(=O)OCCSc3ccnn3C)C(=O)CCCCCCCCC3(OC)C=C/C(=C(/C(=O)OCCSc4ccnn4C)C(=O)CCCCCCCC1)O3)O2 | 9.41% (active)
COC1C(O)CC(OC2CC(OC3CC(O[C@@H]4C(=O)c5c(cc6cc(OC7CC(OC8CC(O)C(O)C(C)O8)C(O)C(C)O7)c(C)c(O)c6c5O)CC4[C@H](OC)[C@@H](O)C(C)=O)OC(C)C3O)OC(C)C2O)OC1C (stereo not given in full) | 19.8%
CNC(=O)c1cc(Oc2ccc3c(c2)sc2nc(-c4ccc(NC(=O)[C@@H](NC(=O)OC)C(C)C)cc4)cn23)ccn1 | 66.3%

Test system: SN12C renal
Assay: as above
Conditions: 10 µM unless noted

Compound | growth
COc1ccc(C=Nc2c(C(=O)Nc3cccc(Cl)c3C)sc3nc(C)c(C(=O)/C=C/c4ccc(OC)cc4)cc23)cc1 | 21%
CCOC(=O)CNC1=C(Cl)C(=O)N(Cc2ccc(Cl)cc2)C1=O | 99.1%
COc1ccc(/C=C(\C(=O)NCc2cccnc2)S(=O)(=O)c2ccccc2)cc1OC | 10.9%
COc1cc2c(c(OC)c1OC)CCC(c1cccc(C(=O)Nc3ccc(Br)cc3)c1)O2 (stereo not given) | 47.1%
Nc1cc(-c2ccc(Cl)cc2)nn1-c1nnc(/C=C/c2ccco2)c(=O)[nH]1 | 68.2%
N#C/C(=C\c1ccc(-c2cccc(Cl)c2)o1)C(=O)Nc1ncc(Cc2ccc(Cl)cc2)s1 | 35.9%
CCOC(=O)c1c(C)nc2c(c1N)C(=O)C(=O)N2Cc1ccc(OC)cc1 | 82.6%
c1csc(-c2cn3nc(-c4c[nH]c5ccccc45)sc3n2)c1 | 34.2%
FC(F)(F)c1[nH]ncc1-c1nc2ccc3[nH]ncc3c2c2c1CCCC2 | 12.5%
COc1cc(-c2nccc3[nH]c(-c4cccc5[nH]ccc45)nc23)cc(OC)c1OC | 40.9%
COc1ccc2[nH]cc(-c3nonc3-c3c[nH]c4ccc(Br)cc34)c2c1 | 67.7%
CC(=O)c1c(Nc2cccc(F)c2)[nH]c2c(Cl)cc(Cl)c(Cl)c2c1=O | -0.0775% (active)
CCOC(=O)NC(=S)n1oc(=O)c2ccccc21 | 102%
O=S(Nc1ccccc1)c1ccc(Cl)cc1 (stereo not given) | 102%
Nc1c(Br)cc2c(c1Br)Cc1cc([N+](=O)[O-])ccc1-2 | 101%
CCCN(CCSSCCNc1nc(N(C)O)nc(N(C)O)n1)c1nc(N(C)O)nc(N(C)O)n1 | 69.7%
COC(=O)c1sccc1-c1cc(O)c(C(=O)Nc2ccccc2)s1 | 105%
N#Cc1c(-c2ccc(Cl)cc2)nc(NN=Cc2ccc[nH]2)nc1N1CCOCC1 | 40.1%
Clc1ccc(-c2nc(C(Cl)Cl)nc3cc(-c4ccccc4)nn23)cc1 | 65.1%
C/C(=N\Nc1ccccc1)c1ccc(NC2=CC(=O)c3ccccc3C2=O)cc1 | 63.5%

Compound | growth
COc1ccc(/C=C(/C(=O)N2CCNCC2)c2cc(OC)c(OC)c(OC)c2)cc1O | 54.6%
CCN(CC)CCCC(Cc1ccccc1)Nc1c2ccc(Cl)cc2nc2ccc(OC)cc12 (stereo not given) | 73.6%
Fc1ccc2[nH]cc(-c3nc(-c4c[nH]c5c(Cl)nccc45)cs3)c2c1 | 65.9%
Fc1ccc(/C=C/[C@@H]2C[C@@H](F)CCO2)cc1 | 100%
Cc1ccccc1N1CCN(C(=S)c2ccccc2)CC1 | 96.6%
N#Cc1ccc(/C=C/c2cn(-c3ccccc3)nc2-c2cccc([N+](=O)[O-])c2)cc1 | 48.1%
Cc1[nH]c(C(=O)Nc2ccccc2OC2CCN(CCN3CCOCC3)CC2)c(Cl)c1Cl | 97.7%
COc1ccc(C(O)c2cc3c(N)c(C(=O)Nc4cccc5ccccc45)sc3nc2C)cc1 (stereo not given) | 14.4%
Cc1ccc(C(=O)c2ccc(CC(=O)N/N=C/c3cccc(O)c3O)n2C)cc1 | 46.8%
CCC(C)(C)c1ccc(Nc2ccc(Nc3ccc(C(C)(C)CC)cc3)cc2)cc1 | 96.7%
O=C(Nc1ccc(Nc2ccncc2)cc1)c1ccc(Nc2ccnc3ccc([N+](=O)[O-])cc23)cc1 | 113%
CCCCNC(=O)c1ccc2c(c1)nc(-c1ccccc1)n2C1CCCCC1 | 102%
Cc1ccc(NC(=O)c2cc3ccccc3cc2O)c(C)c1 | 89.7%
CCOC(=O)C(CCN(C)C)c1ccccc1 (stereo not given) | 99.5%
CC(O)Cc1c[nH]c(=O)[nH]c1=O (stereo not given) | 110%
COCCn1cc(-c2nc(-c3c[nH]c4ncccc34)cs2)c2ccccc21 | 77.8%
CC1SC(c2ccccc2O)N(NC(=O)CCC(=O)c2nc3ncccc3[nH]2)C1=O (stereo not given) | 101%
COC12C=C/C(=C(/C(=O)OCCSc3ccnn3C)C(=O)CCCCCCCCC3(OC)C=C/C(=C(/C(=O)OCCSc4ccnn4C)C(=O)CCCCCCCC1)O3)O2 | -4.94% (active)
COC1C(O)CC(OC2CC(OC3CC(O[C@@H]4C(=O)c5c(cc6cc(OC7CC(OC8CC(O)C(O)C(C)O8)C(O)C(C)O7)c(C)c(O)c6c5O)CC4[C@H](OC)[C@@H](O)C(C)=O)OC(C)C3O)OC(C)C2O)OC1C (stereo not given in full) | 17%
CNC(=O)c1cc(Oc2ccc3c(c2)sc2nc(-c4ccc(NC(=O)[C@@H](NC(=O)OC)C(C)C)cc4)cn23)ccn1 | 72.2%
